Results taken from publication PMC4336329 (PLoS ONE, 2015).
The whole screen tested about 310,000 compounds, of which about 14,000 (4.5%) showed an effect of 50% or more. Effects have a minus sign here. Only a selection was taken, and strong results are over-represented in it overall.

target: human ether-à-go-go-related gene (hERG) potassium channel (human, UniProt Q12809); test: primary screen, population patch clamp on CHO cells stably expressing hERG; higher = less effect of the substance
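Note: peak tail current of the secondary pulse compared with the same well before compound.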

Chain of human ether-à-go-go-related gene (hERG) potassium channel (Q12809 whole entry, looked up): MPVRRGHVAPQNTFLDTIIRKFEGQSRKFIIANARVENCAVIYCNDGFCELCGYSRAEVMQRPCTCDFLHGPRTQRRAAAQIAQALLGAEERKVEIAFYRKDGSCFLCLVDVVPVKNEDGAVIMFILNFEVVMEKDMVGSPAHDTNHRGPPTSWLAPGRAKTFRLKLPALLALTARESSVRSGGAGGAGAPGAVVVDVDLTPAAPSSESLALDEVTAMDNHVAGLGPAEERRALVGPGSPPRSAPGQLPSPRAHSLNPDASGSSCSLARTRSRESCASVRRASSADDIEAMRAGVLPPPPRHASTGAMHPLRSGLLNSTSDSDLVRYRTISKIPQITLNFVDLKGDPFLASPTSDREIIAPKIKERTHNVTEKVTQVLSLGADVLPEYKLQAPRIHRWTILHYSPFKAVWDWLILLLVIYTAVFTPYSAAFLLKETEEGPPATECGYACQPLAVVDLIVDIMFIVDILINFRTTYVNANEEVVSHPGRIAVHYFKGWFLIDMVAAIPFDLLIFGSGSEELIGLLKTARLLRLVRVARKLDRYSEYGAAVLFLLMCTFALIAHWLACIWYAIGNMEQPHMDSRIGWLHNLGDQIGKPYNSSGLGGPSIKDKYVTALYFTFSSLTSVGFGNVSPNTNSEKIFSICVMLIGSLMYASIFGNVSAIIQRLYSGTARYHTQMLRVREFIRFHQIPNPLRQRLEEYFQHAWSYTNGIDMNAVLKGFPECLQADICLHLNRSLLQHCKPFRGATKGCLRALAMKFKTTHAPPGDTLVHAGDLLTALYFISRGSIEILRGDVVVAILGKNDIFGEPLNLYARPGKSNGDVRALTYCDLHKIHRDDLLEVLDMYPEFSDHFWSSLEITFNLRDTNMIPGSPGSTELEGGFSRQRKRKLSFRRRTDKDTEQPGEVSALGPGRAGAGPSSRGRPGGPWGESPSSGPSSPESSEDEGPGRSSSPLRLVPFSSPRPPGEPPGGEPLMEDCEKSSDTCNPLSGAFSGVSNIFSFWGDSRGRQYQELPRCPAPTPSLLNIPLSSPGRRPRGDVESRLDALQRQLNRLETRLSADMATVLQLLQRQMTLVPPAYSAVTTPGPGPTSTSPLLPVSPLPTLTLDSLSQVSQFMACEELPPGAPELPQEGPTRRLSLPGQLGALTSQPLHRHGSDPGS

Row | Compound | hERG current change (%, negative = inhibition) at 10uM
1 | Cc1ccccc1CSc1nnc(-c2cnccn2)n1C | 7.84%
2 | CCN1CCN(C(=O)c2ccccc2N(Cc2ccccc2)S(=O)(=O)c2ccc(OC)cc2)CC1 | -73.1%
3 | CC(C(=O)N1c2ccc(F)cc2CCC1C)N1C(=O)c2ccccc2C1=O (centres unmarked) | 2.72%
4 | O=C(Nc1ccc(S(=O)(=O)N2CCCC2)cc1)c1ccccc1 | -7.24%
5 | CSc1ccc(CN2CCCC(CNC(=O)c3ccc(F)cc3)C2)cc1 (centres unmarked) | -70.8%
6 | COCCNC(=O)Cn1cc(C(=S)N2CCCCC2)c2ccccc21 | 18.7%
7 | Cc1cnc(C(=O)OC(C)C(=O)NCc2ccccc2)cn1 (centres unmarked) | 3.99%
8 | O=S(=O)(NCC(c1cccnc1)N1CCN(c2ccccc2)CC1)c1cc(F)ccc1F (centres unmarked) | -62.8%
9 | COc1ccc(-n2c(CN3CCOCC3)nc3ccccc3c2=O)c(OC)c1 | 22.9%
10 | CC(OC(=O)/C=C/c1ccc(Br)cc1)C(=O)N1CCOCC1 (centres unmarked) | -10.8%
11 | CC(C)CN(C(=O)COC(=O)c1ccc(-c2ccccc2)cc1)C1CCS(=O)(=O)C1 (centres unmarked) | 17.5%
12 | Cc1cccc(NC(=O)CN2C(=O)COc3ccc(Cl)cc32)c1C | 8.74%
13 | COc1ccc(COC(=O)C2=C(C)NC(=O)NC2c2ccc(O)c(OC)c2)cc1 (centres unmarked) | -3.97%
14 | COc1ccc(/C=N/NC(=O)c2c(C)n(C)c3ccc(OC)cc23)c(OC)c1 | -14.3%
15 | CN1C=CC=C/C1=C1\SC(=S)N(N)C1=O | 26.4%
16 | CC(C)C[C@@H](CO)N1CCN(C)CCC1=O | -4.26%
17 | O=C(CSC1CN(C(c2ccccc2)c2ccccc2)C1)N/N=C/c1ccccc1 | 1.64%
18 | COc1cc2[nH]c(=O)n(Cc3ccc(C(=O)NC4CCN(Cc5ccccc5)CC4)cc3)c(=O)c2cc1OC | 17.6%
19 | COc1ccc(-c2cc3nc(C)c(CCC(=O)NCc4ccc(F)cc4)c(C)n3n2)c(OC)c1 | -60.4%
20 | CCOc1ccc(S(=O)(=O)N2CCCCCC2)cc1 | -8.37%
21 | COc1ccc(NC(=O)C2CCCN(S(=O)(=O)c3ccc4[nH]c(=O)ccc4c3)C2)cc1 (centres unmarked) | 9.08%
22 | O=C(CSc1nc2cc(Cl)ccc2s1)NCc1ccc2c(c1)OCO2 | 0.137%
23 | CCOC(=O)C1CCCN(Cc2c(Cl)cccc2Cl)C1 (centres unmarked) | -6.47%
24 | CCN(CC)CCC(c1ccc(N(C)C)cc1)c1c(OC)cc(OC)c2ccc(=O)oc12 (centres unmarked) | -11.7%
25 | CCN(CC(=O)NCc1ccc(Cl)cc1)C(=O)c1cc(S(=O)(=O)NCc2ccccc2)ccc1C | -25.6%
26 | Cc1cc(NS(C)(=O)=O)c(=O)n(Cc2c(F)cccc2Cl)c1 | 8.86%
27 | C=CCn1c(SCc2ccc(C(=O)NCCO)cc2)nc2sc(C)c(C)c2c1=O | -61.6%

Row | Compound | hERG current change (%, negative = inhibition) at 10uM
28 | CCOC(=O)n1c(=O)n(Cc2ccc(Cl)cc2Cl)c2ccccc21 | -3.22%
29 | CCCCCN1C=CC=C/C1=C\C=C(C#N)C#N | -70.9%
30 | Cc1cc(NN)nc(Cc2ccccc2)n1 | 10.2%
31 | CCCCn1c(O)c(C(CC)=NCCCN(C)C)c(=O)[nH]c1=O | -29.2%
32 | CC(NC(=O)COC(=O)c1cccs1)c1ccccc1 (centres unmarked) | 23%
33 | Cc1nc(NC(=O)c2cccnc2Cl)sc1C | 4.14%
34 | CCCCOCCCNC(=O)N[C@@H](CCSC)C(=O)OC | 16.3%
35 | COc1ccccc1OCC(=O)[O-].[Na+] | 4.6%
36 | Cc1cc(=O)n2ccsc2n1 | 3.28%
37 | CCN1C(=O)c2cccc3c(NC(=O)c4ccc(OC)c(OC)c4)ccc1c23 | -68.3%
38 | NC(=O)c1c(NC(=O)c2ccccc2Cl)sc2c1CCC2 | 15.1%
39 | Cc1nc(NCCc2ccc(S(N)(=O)=O)cc2)c2c3c(sc2n1)CCC3 | 8.64%
40 | COc1ccc(/C=C/C(=O)OCC(=O)Nc2cc(S(=O)(=O)N(C)C)ccc2Cl)cc1 | 28.4%
41 | Cc1cccc(N2CCN(C(=O)Cn3cccc3)CC2)c1C | 2.77%
42 | Cn1nc(-c2ccccc2)c(CSc2ccccc2Cl)c1Cl | 6.46%
43 | COc1ccc(-c2nc3cccc(C)n3c2NCC2CCCO2)cc1O.Cl (centres unmarked) | -5.6%
44 | Cc1ccc(CNC(=O)Cn2cccc2C(=O)c2ccccc2C)cc1 | -7.1%
45 | C=CCn1c(SCC(=O)O)nnc1-c1cccs1 | 0.617%
46 | CC(Sc1nnc(COc2ccc(Cl)cc2)n1Cc1ccco1)C(=O)N1CCNC1=O (centres unmarked) | -55.9%
47 | COC(=O)C1N2C(=O)[C@@H](NC(=O)COc3ccccc3)[C@H]2SC1(C)C (some centres unmarked) | -4.31%
48 | CCOc1ccc(C2C3=C(CC(C)(C)CC3=O)N(CC(=O)O)C3=C2C(=O)CC(C)(C)C3)cc1OCC | 5.47%
49 | Cc1cnn(-c2cc(N/N=C/c3ccc(F)cc3)ncn2)c1 | 5.69%
50 | Cc1cccc(OCC(=O)Nc2ccccc2N2CCN(C)CC2)c1 | -51.2%
51 | Cc1c(NS(=O)(=O)c2ccc(Br)cc2)c(=O)n(-c2ccccc2)n1C | -6.03%
52 | CNCc1c(OCc2ccccc2)ccc2ccccc12.Cl | -34.1%
53 | COc1ccc2c(c1)c(=O)oc1cc(O)ccc12 | 3.99%
